From PubChem BioAssay (Tox21)
Records with an inconclusive call do not appear. Entries that show only a call come without a potency. Calls of active or inactive are those of the source. The call rests on the fitted dose curve; in most records, active means well fitted cell-killing curve with a large enough effect in the repeat runs; inconclusive means weak or mixed curves, or effect the other way; inactive means flat fitted curve, though single readings scatter.

experiment: qHTS assay to identify small molecule that activate the aryl hydrocarbon receptor (AhR) signaling pathway - cell viability counter screen (AID 743086); conditions: HepG2-AhR-luc viability, CellTiter-Fluor, 24 h; series mostly up to 70.3 µM; further: nearly all actives have a fitted effect of over 45% in size
Description: U.S. Tox21 Program National Center for Advancing Translational Sciences [NCATS] NIH Chemical Genomics Center [NCGC] U.S. Environmental Protection Agency [EPA] National Institutes of Environmental Health Sciences [NIEHS] National Toxicology Program [NTP] U.S. Food and Drug Administration [FDA] Tox21 Assay overview: The Aryl hydrocarbon Receptor (AhR), a member of the family of basic helix-loop-helix transcription factors, is crucial to adaptive responses to environmental changes. AhR mediates cellular responses to environmental pollutants such as aromatic hydrocarbons through induction of phase I and II enzymes but also interacts with other nuclear receptor signaling pathways A cell based HepG2-AhR-luc assay (HG2L7.5c1 cell line, developed by Dr. Michael S. Denison, University of California at Davis) was used to assess the activation of AhR. HepG2 (human hepatocellular carcinoma) cells were stably transfected with an Ah receptor-responsive firefly luciferase reporter gene plasmid containing 20 dioxin responsive elements and luciferase reporter gene. Increased luciferase activity can be used to identify the compounds that induce AhR activation. The cytotoxicity of the compounds screened against the HepG2-AhR-luc cell line was tested in parallel by measuring the cell viability using CellTiter-Fluor assay in the same wells.
Tox21 Assay Protocol Summary: 4000 cells in 5 uL/well were dispensed into white wall/solid bottom 1536-well plates using a Multidrop Combi (Thermo Fisher Scientific Inc., Waltham, MA) dispenser. After the assay plates were incubated at 37C for 5 h, 23 nL of compound or DMSO vehicle was transferred to the assay plates by a pintool station (Kalypsys, San Diego, CA). The plates were incubated at 37C for 24 hr. For cell viability measurement, 1 ul/well of CellTiter-Fluor reagent (Promega, Madison, WI) was added into the assay plates using a Flying Reagent Dispenser (FRD) (Aurora Discovery, CA),and then the assay plates were incubated at 37C for 30 min. The fluorescence intensity in the plates was measured using a ViewLux plate reader (PerkinElmer, Shelton, CT), followed by the addition of 4 uL of ONE-Glo Luciferase Assay reagent (Promega) using an FRD (Aurora Discovery). After the assay plates were incubated at room temperature for 30 min, luminescence intensity was measured using a ViewLux plate reader (Perkin Elmer).
Potency means the concentration at half of the fitted maximal effect.

Question: For `O=CC=C(c1ccccc1)c1ccccc1`, which Potency is on record?
Answer: Its Potency is “inactive”.

Question: Which Potency does the source give for `CC(C)(C)c1ccc(C(=O)CCCN2CCC(OC(c3ccccc3)c3ccccc3)CC2)cc1` here?
Answer: The Potency was “inactive”.

Question: Which Potency does the source give for `CCc1oc2ccccc2c1C(=O)c1cc(Br)c(O)c(Br)c1` here?
Answer: The Potency was “inactive”.

Question: For `C[C@H]1[C@H]2CC[C@H]3[C@@H]4CC=C5C[C@@H](N(C)C)CC[C@]5(C)[C@H]4CC[C@]23CN1C`, which Potency is on record?
Answer: Its Potency is “inactive”.

Question: Which Potency does the source give for `Cc1c(C)c2c(c(C)c1OC(=O)CCC(=O)O)CC[C@@](C)(CCC[C@H](C)CCC[C@H](C)CCCC(C)C)O2` here?
Answer: The Potency was “inactive”.

Question: With `NNc1nc(-c2ccc([N+](=O)[O-])cc2)cs1` as the molecule, how does the Potency read?
Answer: Its Potency is “inactive”.

Question: For `CC1=NC(C)OC1C` (stereo not given), which Potency is on record?
Answer: Its Potency is “inactive”.

Question: Which Potency does the source give for `CCc1cc(Cc2cc(CC)c(N)c(CC)c2)cc(CC)c1N` here?
Answer: The Potency was “inactive”.

Question: For `O=C(OCC1CO1)C1CCCCC1C(=O)OCC1CO1` (stereo not given), which Potency is on record?
Answer: Its Potency is “inactive”.

Question: With `CN1CCN(CCC(=O)N2c3ccccc3Sc3ccc(C(F)(F)F)cc32)CC1` as the molecule, how does the Potency read?
Answer: Its Potency is 18.8 µM (active).

Question: With `O=c1cccccc1O` as the molecule, how does the Potency read?
Answer: Its Potency is “inactive”.

Question: Which Potency does the source give for `CC(C)(C)CC(C)(C)c1ccc(O)c(Cc2ccc(Cl)cc2Cl)c1` here?
Answer: The Potency was “inactive”.

Question: With `CCCCN(CCCC)c1ccc(C(=O)c2ccccc2C(=O)O)c(O)c1` as the molecule, how does the Potency read?
Answer: Its Potency is “inactive”.

Question: Which Potency does the source give for `CCCCCCCCCCCC(=O)NCCCN(C)C` here?
Answer: The Potency was 54.5 µM (active).

Question: For `CCCCCCCC/C=C/CCCCCCCC1=NCCN1CCO`, which Potency is on record?
Answer: Its Potency is “inactive”.

Question: Which Potency does the source give for `CO[Si](CCCNc1ccccc1)(OC)OC` here?
Answer: The Potency was “inactive”.

Question: Which Potency does the source give for `Cc1cc(O)c2ccccc2c1O` here?
Answer: Its Potency is “inactive”.

Question: With `C[n+]1ccn(Cc2ccccc2)c1` as the molecule, how does the Potency read?
Answer: Its Potency is “inactive”.

Question: With `C=CC(=O)OCC(CO)(COCC(COC(=O)C=C)(COC(=O)C=C)COC(=O)C=C)COC(=O)C=C` as the molecule, how does the Potency read?
Answer: Its Potency is 6.04 µM (active).

Question: Which Potency does the source give for `C[C@@H](NCCCc1cccc(C(F)(F)F)c1)c1cccc2ccccc12` here?
Answer: Its Potency is 29.8 µM (active).

Question: For `Cc1cccc(S(=O)(=O)O)c1C`, which Potency is on record?
Answer: Its Potency is “inactive”.

Question: Which Potency does the source give for `CCCCCCCCOc1ccccc1C(=O)Nc1ccc(C(=O)OCC[N+](C)(CC)CC)cc1` here?
Answer: Its Potency is “inactive”.

Question: Which Potency does the source give for `C[C@H](CCC(=O)O)[C@H]1CC[C@H]2[C@@H]3CC[C@@H]4C[C@H](O)CC[C@]4(C)[C@H]3CC[C@]12C` here?
Answer: The Potency was “inactive”.

Question: Which Potency does the source give for `CCC(Cl)C(Cl)C(Cl)CC(Cl)C(Cl)C(C)Cl` (stereo not given) here?
Answer: Its Potency is “inactive”.

Question: With `O=C(O)c1c(Cl)cccc1Cl` as the molecule, how does the Potency read?
Answer: The Potency was “inactive”.

Question: Which Potency does the source give for `CC(=O)OCC(C)OC(C)=O` (stereo not given) here?
Answer: Its Potency is “inactive”.

Question: With `Fc1ccc([C@@H]2CCNC[C@H]2COc2ccc3c(c2)OCO3)cc1` as the molecule, how does the Potency read?
Answer: The Potency was 26.6 µM (active).

Question: With `O=C(c1ccc(O)cc1O)c1ccc(O)cc1O` as the molecule, how does the Potency read?
Answer: The Potency was “inactive”.

Question: Which Potency does the source give for `CC(C)(C)C(=O)OCOC(=O)[C@@H]1N2C(=O)[C@@H](NC(=O)[C@H](N)c3ccccc3)[C@H]2SC1(C)C` here?
Answer: Its Potency is “inactive”.

Question: With `Cc1c(C)c2c(c(C)c1O)CCC(C)(COc1ccc(CC3SC(=O)NC3=O)cc1)O2` (stereo not given) as the molecule, how does the Potency read?
Answer: The Potency was “inactive”.

Question: Which Potency does the source give for `O=C1CCCCCN1SSN1CCCCCC1=O` here?
Answer: The Potency was “inactive”.

Question: With `O=c1[nH]cnc2nc[nH]c12` as the molecule, how does the Potency read?
Answer: Its Potency is “inactive”.

Question: Which Potency does the source give for `NNc1nc(-c2ccc(N)cc2)cs1` here?
Answer: The Potency was “inactive”.

Question: With `OCCCCCCCCCCCCBr` as the molecule, how does the Potency read?
Answer: The Potency was “inactive”.

Question: For `CCN(CC)CCNC(=O)c1c(C)[nH]c(/C=C2\C(=O)Nc3ccc(F)cc32)c1C`, which Potency is on record?
Answer: Its Potency is 11.9 µM (active).

Question: For `CCN(CCC#N)c1ccc(N=Nc2c(Cl)cc([N+](=O)[O-])cc2Cl)cc1`, which Potency is on record?
Answer: The Potency was 27.3 µM (active).

Question: For `O=S1(=O)CC(Cl)(Cl)C(Cl)(Cl)C1`, which Potency is on record?
Answer: The Potency was 13.7 µM (active).

Question: For `CCOc1ccc2nc3cc(N)ccc3c(N)c2c1`, which Potency is on record?
Answer: The Potency was “inactive”.

Question: Which Potency does the source give for `CC(C)=CCOc1ccc(/C=C/C(=O)c2ccc(OCC=C(C)C)cc2OCC(=O)O)cc1` here?
Answer: The Potency was “inactive”.

Question: Which Potency does the source give for `O=C(Oc1ccccc1)c1ccccc1C(=O)Oc1ccccc1` here?
Answer: The Potency was “inactive”.
